Bioassay records: PubChem, National Center for Advancing Translational Sciences (NCATS)
IMPase inh – membrane-permeable compound that blocks inositol monophosphatase; CHO-M1 cells, IP1 accumulation, HTRF TR-FRET ratio; inhibition (IP1 accumulation), % at 46.1 µM; P97697; AID 901; 120,000 tested, under 10 active; active = well fitted curve in the direction sought with a large enough effect in the signal ratio, not every such curve was filed as active; inconclusive = small, poorly fitted or top-dose-only effect, or a change in a side signal; inactive = no such curve, though single readings can be large or run the other way; the % refers to the signal ratio;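 note: cells stimulated with carbachol in lithium chloride buffer; higher means more IMPase inhibition seen as more IP1 and lower FRET ratio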
Target sequence (P97697 whole entry, looked up): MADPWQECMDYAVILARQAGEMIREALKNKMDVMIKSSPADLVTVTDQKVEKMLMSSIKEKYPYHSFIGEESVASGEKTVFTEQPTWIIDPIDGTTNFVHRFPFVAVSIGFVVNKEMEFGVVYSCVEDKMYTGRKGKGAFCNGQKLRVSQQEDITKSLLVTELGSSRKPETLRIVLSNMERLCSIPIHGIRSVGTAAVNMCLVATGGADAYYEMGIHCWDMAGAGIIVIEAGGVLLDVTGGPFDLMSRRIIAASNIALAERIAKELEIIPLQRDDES
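CHO-M1, 2000 cells/well, cultured 16–30 h; cpd up to 46 uM; carbachol (50 uM solution, stimulation buffer w/ 50 mM LiCl, pH 7.4), 30 min 37C; IP-One TR-FRET, 10 min RT; Ex 320/Em 665, 620; Hill-fit AC50.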
PNC assembly inh – blocks assembly of the perinucleolar compartment. AID 2417. PC3M PTB-GFP, PNC prevalence imaging, 16 h; stronger effect = lower value. 3.1% of 140,000 active. activity change (PNC), negative = inhibition, % at 10 µM;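 active = readout at or below -70, meaning at least 70% loss of cells showing the perinucleolar compartment, a nuclear body marking cancer cells; inconclusive = readout between -30 and a set limit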
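Compounds are pinned in duplicate onto adhered PC3M cells stably expressing GFP-tagged PTB and incubated 16 h at 37 C. Cells are then fixed, nuclei stained with Hoechst, and PNC-positive cells counted.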
ALDH1A1 inh – inhibitors of human aldehyde dehydrogenase 1A1 | P00352 | Purified ALDH1A1, NADH fluorescence, propionaldehyde substrate | Potency, µM (doses to about 75.3 µM), actives largely listed as inhibitors | 7.3% of 220,000 active | AID 1030
KinaseGlo FLuc – Kinase-Glo luciferase inhibition (counter-screen); Potency, µM (doses to about 38.3 µM), usual class: inhibitors; 0.28% of 200,000 active; Kinase-Glo luciferase, ATP luminescence, 8 min; active = well fitted inhibition curve with a large enough effect; inconclusive = small, poorly fitted or top-dose-only effect; note: nearly all actives have a fitted effect of over 60% in size
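Kinase-Glo luciferase light output from ATP and luciferin was measured with 10 uM ATP, within the enzyme's linear range. Buffer: 50 mM imidazole pH 7.2, 50 mM KCl, 7 mM MgCl2, 0.01% Tween 20, 0.05% BSA; luminescence read after 8 min at ambient temperature.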
Lamin A splicing – LMNA splicing modulation. 0.01% of 200,000 active. Potency, µM (highest dose often 46.1 µM), hits mostly inhibitors. AID 1487. HeLa LMNA splicing GFP/RFP minigene ratio, 48 h; active = well fitted inhibition curve with a large enough effect in the signal ratio, with a control signal flat, not every such curve was filed as active; inconclusive = small, poorly fitted or top-dose-only effect, or effect the other way, or a change in a side signal; the % refers to the signal ratio
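S3 HeLa cells stably expressing lamin A-EGFP splicing minigene plus DsRed2, 600 cells/well, 48 h compound exposure at 37C. Laser-scanning cytometry; analysed as GFP (500-530 nm)/RFP (575-640 nm) total intensity ratio; 0.5% DMSO vehicle.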
HPGD block – blocks human HPGD enzyme activity | AID 894 | purified HPGD, NADH fluorescence kinetic, PGE2 substrate | 4.3% of 150,000 active | Potency, µM, most hits filed as inhibitors | P15428
Target sequence (P15428 whole entry, looked up): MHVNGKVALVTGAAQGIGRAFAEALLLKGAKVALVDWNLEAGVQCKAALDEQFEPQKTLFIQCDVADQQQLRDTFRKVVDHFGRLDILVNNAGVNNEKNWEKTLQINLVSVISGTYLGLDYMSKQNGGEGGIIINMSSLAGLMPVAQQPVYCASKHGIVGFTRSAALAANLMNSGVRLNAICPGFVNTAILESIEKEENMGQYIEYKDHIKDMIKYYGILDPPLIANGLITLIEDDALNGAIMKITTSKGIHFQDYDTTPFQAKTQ
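20 nM HPGD preincubated 15 min at room temperature with compound in 50 mM Tris-HCl pH 8, 0.01% Tween 20. Started with 1 mM NAD+ and 30 uM prostaglandin E2; NADH fluorescence (360/450 nm) read 5 times over 30-s intervals, last minus first.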
Hits are given with their value; n = inactive; u = inconclusive; x = not tested or not shown; [ ] = dose if it differs, or a comment. Most compounds without a hit are left out; they make up all but 10% or so of the library. Unless noted, calls come from the whole dose curve; as a rule, active = well fitted inhibition curve with a large enough effect (not every such curve was filed as active); inconclusive = small, poorly fitted or top-dose-only effect, or another doubt; inactive = no such curve, though single readings can be large or run the other way.

SMILES | IMPase inh | PNC assembly inh | ALDH1A1 inh | KinaseGlo FLuc | Lamin A splicing | HPGD block
CC(C)C(=O)N1CCc2cc(-c3csc(N)n3)ccc21 | n | n | 14µM | n | n | 20µM
O=C(N/N=C/c1ccccn1)c1sc2ccccc2c1Cl | x | x | 11µM | x | x | x
O=C(CCl)c1ccc2[nH]c(=O)oc2c1 | x | x | 0.28µM | x | n | x
O=C(OCc1ccc2c(c1)OCO2)c1cccc(S(=O)(=O)N2CCCCC2)c1 | n | n | 7.1µM | n | n | u
Cc1nc(-c2ccc(S(=O)(=O)N3CCN(c4cccc(C(F)(F)F)c4)CC3)cc2)co1 | x | x | x | x | n | x
O=C(c1cccs1)c1no[n+]([O-])c1C(=O)c1cccs1 | n | n | 0.282µM | n | u | 12.6µM
COc1ccc(CSc2nc3ccccc3[nH]2)cc1 | n | n | n | 8.9µM | n | n
Cc1ccc2c(=O)c(C(=O)c3ccc(F)cc3)cn(CC(=O)NCc3ccccc3)c2n1 | x | x | x | x | n | x
O=C(NC(Cc1c[nH]c2ccccc12)C(=O)O)c1cccs1 (stereo not given) | x | x | n | n | u | x
CC(C)[C@H](NS(=O)(=O)c1ccccc1)C(=O)OCC(=O)NC(=O)c1cccn1C | n | n | 13µM | u | n | n
C/C(=N\NC(=O)c1cccnc1)c1cc(C)oc1C | x | n | n | n | n | n
COc1ccccc1-n1c(SCC(=O)N2CCc3ccccc32)nc2c(c1=O)SCC2 | n | n | 11µM | n | u | n
O=C(Nc1ccc(Cl)cc1)N1CCN(c2ccc3nnc(-c4ccc(F)cc4)n3n2)CC1 | n | n | 28.2µM | n | u | u
O=C(NCC(=O)N(Cc1ccco1)C(C(=O)NC1CCCCC1)c1cccnc1)c1ccco1 (stereo not given) | n | n | n | n | n | n
COc1ccc(NC(=O)c2sc3nc(C)c(C(=O)Nc4ccc(C)cc4C)c(-c4ccc(C)o4)c3c2N)cc1 | n | x | x | x | x | x
O=C(O)CCCC(=O)Nc1ccccc1Br | u | n | n | n | n | n
CCCc1cc(=O)[nH]c(SCc2nc(-c3ccc(OC)cc3)no2)n1 | x | x | x | x | n | x
COC(=O)COc1ccc(S(=O)(=O)NCc2ccco2)cc1Cl | n | -103 | n | n | n | n
Cc1cc(C)n2c(SC/C(O)=C(\C#N)c3nc4ccccc4[nH]3)nnc2n1 | n | n | 18µM | n | n | u
O=C(Cc1cccs1)N/N=C/C=C/c1ccco1 | x | n | 4µM | n | n | u
Cc1ccc(SCC(=O)NN=C2CCN(C)CC2)cc1 | x | x | u | n | x | x
O=C(COC(=O)CCc1ccccc1)NC12CC3CC(CC(C3)C1)C2 | x | x | n | n | n | x
CC(=O)c1cccc(N(CC(=O)NCC2CCCO2)C(=O)CCC(=O)Nc2cc(C)on2)c1 (stereo not given) | n | -100 | n | n | u | n
CCCCNC(=O)C(c1ccc(OCC(=O)OC)c(C(=O)OC)c1)N(CCc1ccccn1)C(=O)CCCCCN1C(=O)NC(c2ccc(-c3ccccc3)cc2)C(C(=O)OCc2ccccc2)=C1C (stereo not given) | x | x | n | n | x | n
Cc1ccccc1NC(=O)c1ccccc1NC(=O)CCC(=O)O | x | -109 | n | n | n | n
SMILES | IMPase inh | PNC assembly inh | ALDH1A1 inh | KinaseGlo FLuc | Lamin A splicing | HPGD block
COc1cc(OC)c(NC(=S)Nc2cccc(C)c2)cc1Cl | n | n | u | n | n | 15.8µM
Cc1cccc(C(=O)Nc2scc(CC(C)C)c2C(=O)O)c1 | x | -98.3 | u | n | u | 15.8µM
CC1(C)C(O)C=C[C@@]2(C)C1CC(=O)O[C@@]1(C)C3=CC(=O)OC(c4ccoc4)[C@]3(C)CCC21 (stereo not given in full) | x | x | 22µM | n | x | n
O=C1/C(=C/N(C(=O)c2ccco2)c2ccc(Br)cc2)Sc2ccccc21 | x | n | u | n | n | 32µM
CCC1CN(C(=O)N2CCC(C(=O)NCCc3cc(OC)ccc3OC)CC2)c2ccccc2O1 (stereo not given) | x | x | x | x | n | x
CCNC(=S)NNC(=O)c1cc(-c2cccc(OCC)c2)nc2ccccc12 | n | n | n | n | n | n
Cc1ccc(C(C(=O)NC2CCCCC2)N(Cc2cccnc2)C(=O)C2COc3ccccc3O2)o1 (stereo not given) | n | u | 13µM | n | n | n
COc1ccc(Cl)cc1NC(=O)Cn1c(=O)n2nc(C)nc2c2ccccc21 | n | u | 7.9µM | n | n | n
COCCCNC(=O)Cn1c(=O)n(CC(=O)NCCc2ccc(OC)c(OC)c2)c(=O)c2sccc21 | x | x | n | n | x | x
COc1cc(N=Nc2c(O)c3ccccc3[nH]c2=O)c(OC)cc1N=Nc1ccccc1 | x | x | 16µM | x | n | x
COc1ccc2cc1Oc1ccc(cc1)C[C@@H]1c3c(cc(OC)c4c3Oc3cc5c(cc3O4)CCN[C@H]5C2)CCN1C | x | x | n[13.5 µM] | n[7.66 µM] | x | n
O=C(c1ccc(-c2ccc(Cl)cc2)o1)N1CCN(c2ccc([N+](=O)[O-])cc2Cl)CC1 | n | n | 3.16µM | n | u | n
O=[N+]([O-])c1cccc(S(=O)(=O)c2cccc([N+](=O)[O-])c2)c1 | x | x | n | n | n | x
O=C(Cc1cccs1)NC1CC(=O)N(c2cccc(F)c2)C1 (stereo not given) | x | x | x | x | n | x
